Each structure is given as a SMILES string. Compounds without any hit were thinned out: in the full panel of roughly 83,000, 20% have a hit.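 Method: cells in 96-well plates; compound added at one concentration; 48 h incubation; percent growth measured; values under 10 scored active.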 Values without a mark were called inactive. Active and inactive are the calls of the source.

Common to all, as to experiment: NCI-60 one-dose screen, 48 h (100 = growth as untreated, 0 = no growth, -100 = all killed)
Holding throughout (conditions): 10 µM unless noted

Assay [1] concerns T-47D breast.
In assay [2] the test system is BT-549 breast.
Assay [3] relates to MDA-MB-435 melanoma.
Assay [4] deals with SW-620 colon.
Assay [5] deals with MCF7 breast.
For assay [6], the system named is HCT-116 colon.
The subject of assay [7] is HCC-2998 colon.
The subject of assay [8] is KM12 colon.

For the compound `COc1ccc(NC(=O)c2sc3nc(C)c(C(=O)c4ccccc4)cc3c2N)cc1`, the growth was 91% in assay [1]; 113% in assay [2]; 98% in assay [3]; 90.9% in assay [4]; 88.8% in assay [5]; 108% in assay [6]. Also, the figures for the growth in assay [7] and in assay [8] were 103% and 95.3%, respectively.
For the compound `CCCCCC(C)(O)C(C(=O)O)c1ccccc1` (stereo not drawn), the growth in assay [1] is 106%; in assay [2], 101%; in assay [3] it was 107%; in assay [4] it was 102%; in assay [5] it was 98.1%; in assay [6], 99.2%. In addition, the growth in assay [7] is 108%; in assay [8] it was 104%.
For the compound `O=C(O)COc1ccc(F)cc1`, the growth in assay [1] was 104%; in assay [2], 119%; in assay [3], 108%; in assay [4], 112%; in assay [5], 95.8%; in assay [6] it was 103%. The growth in assay [7] and in assay [8] was 103% each time.
Consider `CC(C)n1cc(C2=C(c3cccc4ccccc34)C(=O)NC2=O)c2cc(Br)ccc21`, for which the growth in assay [1] is 90%; in assay [2], 92.6%; in assay [3], 61.6%; in assay [4], 46.7%; in assay [5], 76.1%; in assay [6] it was 35.4%. Further, the growth in assay [7] was 52.1%; in assay [8] it was 36.5%.
As to `CC/C(=C(/c1ccc(Cl)cc1)c1ccc(OCCN(CC)CC)cc1)c1ccc(OC)cc1`, the growth was 39.1% in assay [1]; 67.7% in assay [2]; 69.1% in assay [3]; 40.2% in assay [4]; 13.7% in assay [5]; 34.2% in assay [6]. In addition, the growth in assay [7] was 54.7%; in assay [8], 35.1%.
`COc1cccc(-c2nn(-c3ccccc3)cc2-c2ccnc(-c3cccnc3)c2)c1`: the growth was 76.9% in assay [1]; 98.5% in assay [2]; 97.7% in assay [3]; 109% in assay [4]; 87.1% in assay [5]; 85.7% in assay [6]. Besides, the growth is 96.4% in assay [7] and 94.7% in assay [8].
Regarding `CC(=O)CC(=O)c1ccccc1.[Cu+2]`, the growth is 93.2% in assay [1]; 114% in assay [2]; 105% in assay [3]; 103% in assay [4]; 75.1% in assay [5]; 97.7% in assay [6]. Also, the growth in assay [7] is 107%; in assay [8] it was 98.2%.
As to `COC(=O)c1c(C)nc(C)c2c1C(=O)C(Br)=C(NCCN1CCOCC1)C2=O`, the growth was 114% in assay [1]; 101% in assay [2]; 56.1% in assay [3]; 92.1% in assay [4]; 82.3% in assay [5]; 67.4% in assay [6]. For the same compound, the results for the growth in assay [7] and in assay [8] were 101% and 96.9%, respectively.
Turning to `CCOC(=O)c1c(C)nc2c(c1N)C(=O)C(=O)N2CCc1ccc(OC)c(OC)c1`, the growth is 44.6% in assay [1]; 64.4% in assay [2]; 41.4% in assay [3]; 47.8% in assay [4]; 20.3% in assay [5]; 38.7% in assay [6]. The growth is 93.7% in assay [7] and 58.3% in assay [8].
Take `COc1cc2c(c(OC)c1OC)CCC(c1cccc(NC(=O)c3cccc(Cl)c3)c1)O2` (stereo not drawn): the growth in assay [1] was 59.1%; in assay [2], 97.2%; in assay [3], 89.9%; in assay [4] it was 93.9%; in assay [5] it was 84.4%; in assay [6], 87.7%. Also, the results for the growth in assay [7] and in assay [8] were 100% and 97.1%, respectively.
For `FC(F)(F)c1cccc(-c2nnn(Cc3cc(-c4cccc(Cl)c4)no3)n2)c1`, the growth is 108% in assay [1]; 97.7% in assay [2]; 105% in assay [3]; 106% in assay [4]; 99.1% in assay [5]; 96.7% in assay [6]. Moreover, the growth was 103% in assay [7] and 102% in assay [8].
Regarding `CCN1CCN(CCOc2ccc(CNc3ccc4nc(CCC5CCCCC5)[nH]c4c3)cc2)CC1`, the growth in assay [1] was -8.02% (active); in assay [2], 65.6%; in assay [3] it was -17.8% (active); in assay [4], 22.1%; in assay [5], 3.86% (active); in assay [6] it was 17.9%. Moreover, the growth was 4.19% (active) in assay [7] and 47.1% in assay [8].
Regarding `CC(=O)Oc1ccccc1C(=O)N(Cc1ccc2c(Cl)cc(Cl)c(O)c2n1)c1ccccc1`, the growth in assay [1] was 40.7%; in assay [2], 77.3%; in assay [3], 54.3%; in assay [4], 29.1%; in assay [5], 34.7%; in assay [6] it was 30.9%. The growth in assay [7] is 60.1%; in assay [8], 39.6%.
With `c1ccc(Cn2cc3c(c2)-c2nc(Nc4ccccc4)ncc2CC3)cc1`, the growth in assay [1] is 74.3% [100 µM]; in assay [2] it was 87.6% [100 µM]; in assay [3], 96% [100 µM]; in assay [4], 92% [100 µM]; in assay [5], 70.5% [100 µM]; in assay [6], 80.6% [100 µM]. For the same compound, the growth in assay [7] was 99.9% [100 µM]; in assay [8] it was 87% [100 µM].
Consider `Oc1c(Cl)cc(Cl)c2ccc(CN3CCNCC3)nc12`, for which the growth is 43.6% in assay [1]; 82.2% in assay [2]; 58.6% in assay [3]; 26.6% in assay [4]; 34.4% in assay [5]; 32.6% in assay [6]. The growth in assay [7] was 60.1%; in assay [8], 49.6%.
`COc1ccc(S(=O)(=O)NC2c3ccccc3CC2O)cc1OC` (stereo not drawn): the growth in assay [1] was 105%; in assay [2], 112%; in assay [3] it was 105%; in assay [4], 100%; in assay [5], 97.3%; in assay [6], 104%. The growth in assay [7] was 99.8%; in assay [8], 101%.

The values are drawn from PubChem BioAssay (NCI).
